Whole data set: some 35,000 sequences, median “fluorescence intensity (a.u.)” near 10,000, cut for the highest 2% near 52,000. The sample holds the highest values, similar sequences and a random draw of the others, so the mix is not that of the screen.

The experiment has as its target T1, OsWOX13 (Oryza sativa, UniProt Q5QMM3 1-267).
T1 sequence: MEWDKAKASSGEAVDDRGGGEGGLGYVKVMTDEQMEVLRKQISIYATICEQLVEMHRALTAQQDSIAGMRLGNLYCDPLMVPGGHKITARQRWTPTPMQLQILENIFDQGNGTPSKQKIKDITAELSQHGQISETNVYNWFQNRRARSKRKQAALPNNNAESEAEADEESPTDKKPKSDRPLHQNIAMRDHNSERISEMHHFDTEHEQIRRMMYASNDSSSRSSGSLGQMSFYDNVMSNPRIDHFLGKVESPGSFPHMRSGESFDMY
Description: protein-binding microarray (RPBM); PBS, 2% BSA, 51.3 ng/ul salmon testes DNA, 50 uM zinc acetate, 200 nM TF, 25 C, 1 h; high values mean tight binding. The settings on record: protein: recombinant; tags: N-terminal polyhistidine and DsRed monomer fusion (pET32a); label: CyDye5-dUTP incorporated in the synthesized complementary strand; 3' TTTTT single-stranded linker to array surface; dsDNA, one strand shown. The gist of the method:
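A custom Agilent array was converted to double-stranded form by primer extension with Cy5-dUTP and blocked with 2% BSA. Protein at 200 nM in PBS with 2% BSA, salmon testes DNA and 50 µM zinc acetate was applied for 1 h at 25 °C, followed by washing. The proteins were polyhistidine–DsRed N-terminal fusions of transcription factors, expressed in E. coli BL21-CodonPlus and Ni–NTA-purified. The binding signal is per-feature fluorescence intensity (arbitrary units) from an Axon 4000B scanner.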
On to “GTCATTGATTGATCAAGGGATCAATGCAAAACAACGCATTCGGAGTCACCTAGTGCAG”, for which the binding signal is 20300 fluorescence intensity (a.u.).
As to “TGTAATAGTGGGTTAATTAATTAGCTTGCCAGCTTCAGGGCGGAGTCACCTAGTGCAG”, the binding signal was 21900 fluorescence intensity (a.u.).
As for “CGAAGATTGAGTCCTTTGAAGCCGAGCTCTCCATGGCCATCGGAGTCACCTAGTGCAG”, the binding signal is 17100 fluorescence intensity (a.u.).
“ATTGATTGATCAAGACTGCATGGCAATACTCGACGTGCTGCGGAGTCACCTAGTGCAG”: the binding signal was 64800 fluorescence intensity (a.u.).
With “CGCTTAATGACTTCACTTTGTCCTCGGATGATTTGCGTCCCGGAGTCACCTAGTGCAG”, the binding signal was 11700 fluorescence intensity (a.u.).
As for “AGGAGAAACAATTTGCAATCATCACATTGTTTAAAGAGATCGGAGTCACCTAGTGCAG”, the binding signal was 5330 fluorescence intensity (a.u.).
Consider “TTCACAAATTTTGATGCGATGATTAGCTAAGGCATGTTCGCGGAGTCACCTAGTGCAG”, for which the binding signal is 23500 fluorescence intensity (a.u.).
For the sequence “TTGGTGTAATTGACATGCGGGCCCACAATTTTATTATTTTCGGAGTCACCTAGTGCAG”, the binding signal was 23800 fluorescence intensity (a.u.).
The result for “TATAGATTAGAGAATTAGTGGAGAACAAAATATAATAAAGCGGAGTCACCTAGTGCAG” reads 5050 fluorescence intensity (a.u.); that for “CTGACTTTGTCATACGTCTATGATTTGCCACTGACTTTATCGGAGTCACCTAGTGCAG”, 4530 fluorescence intensity (a.u.); that for “ATTGATTGATAAACCCTACTGCTTCTCGCCGCCGCCGCCGCGGAGTCACCTAGTGCAG”, 55100 fluorescence intensity (a.u.).
For the sequence “GGCTTCCTTAATTGTACATGTCTCTCTTCATTCTGCTGCACGGAGTCACCTAGTGCAG”, the binding signal is 5930 fluorescence intensity (a.u.).
As for “ATGGATATAAATTGATGAGTACAGTCCTGAGAACTGCAAGCGGAGTCACCTAGTGCAG”, the binding signal was 32600 fluorescence intensity (a.u.).
“TCTGCTTAAAAGGATGATTAAATTTTAGATTAAAGTGGCGCGGAGTCACCTAGTGCAG”: the binding signal was 10200 fluorescence intensity (a.u.).
Regarding “ACACCAATTGAACATTTGGATGTAAACATTAGGGATGCTGCGGAGTCACCTAGTGCAG”, the binding signal was 3400 fluorescence intensity (a.u.).
Turning to “CCACTAACAGTCTAACAACATGATAAGGCCTCCGCAACCACGGAGTCACCTAGTGCAG”, the binding signal was 3920 fluorescence intensity (a.u.).
Regarding “CAAACGGGTAATTAACTGGGATTAATTTGCCATAAGCCGACGGAGTCACCTAGTGCAG”, the binding signal was 53100 fluorescence intensity (a.u.).
Turning to “TCATAATTAATTAGAAGTGGCTGCATGTGAGAATGTTTGGCGGAGTCACCTAGTGCAG”, the binding signal was 53800 fluorescence intensity (a.u.).
With “TAATTAAATTGTCATATCACTTCTTAACTTATTGGACTAACGGAGTCACCTAGTGCAG”, the binding signal is 5280 fluorescence intensity (a.u.).
Regarding “GGGGATTGGGAGTTTATACAAGGGAATTGATGGTGAGATTCGGAGTCACCTAGTGCAG”, the binding signal was 21000 fluorescence intensity (a.u.).
As to “GATTATAATTTGTAAGATAATTGACCATGGAGAAGATTCACGGAGTCACCTAGTGCAG”, the binding signal was 16300 fluorescence intensity (a.u.).
Consider “GTCCCAATGATTGCCAGCCCCGGTGGACGGGTGTAGAAGCCGGAGTCACCTAGTGCAG”, for which the binding signal was 38100 fluorescence intensity (a.u.).
Regarding “TGTCGTCAAAATTTGATGGAATTCACACGAATTTAGCAACCGGAGTCACCTAGTGCAG”, the binding signal is 5150 fluorescence intensity (a.u.).
Consider “GTTACTGTGATTTGTTTCACGAAGCCCCATGTTTTGAGCCCGGAGTCACCTAGTGCAG”, for which the binding signal was 11700 fluorescence intensity (a.u.).
Turning to “ATTAATCGCTAATTAGGATAATTAATCACTAATTAGTATTCGGAGTCACCTAGTGCAG”, the binding signal was 43700 fluorescence intensity (a.u.).
With “TAGATGATTGCACTAGATTTTGCTTTGTGTACTTATTGAACGGAGTCACCTAGTGCAG”, the binding signal was 32900 fluorescence intensity (a.u.).
As to “TGCTAGTTAATATAATCTACTAATTAAAATAGTCGATTGACGGAGTCACCTAGTGCAG”, the binding signal was 6000 fluorescence intensity (a.u.).
Turning to “ATTGATTATTATTTTAAAATAAAATGGCGTGTTAGGTTTTCGGAGTCACCTAGTGCAG”, the binding signal is 47300 fluorescence intensity (a.u.).
Turning to “TTTGATTGTGGTTATTGCACTGAAATTTTACAGATATTGTCGGAGTCACCTAGTGCAG”, the binding signal was 31800 fluorescence intensity (a.u.).
With “GATGATTGATGGGAATATAGAGATCCCATGTTTTCCAGCTCGGAGTCACCTAGTGCAG”, the binding signal is 61000 fluorescence intensity (a.u.).
In the case of “CAACACATGATTGCCGGGCTTTCTTCCCTCTCGTCCTGAGCGGAGTCACCTAGTGCAG”, the binding signal was 32000 fluorescence intensity (a.u.).
“GATAAATTACGATAATACCCCTATACGAATTATTATCTCTCGGAGTCACCTAGTGCAG”: the binding signal is 12900 fluorescence intensity (a.u.).
Consider “CATGGTGAATTGGTGATTTTATAATGATGCTAAGCTTTGACGGAGTCACCTAGTGCAG”, for which the binding signal is 4860 fluorescence intensity (a.u.).
As to “GAGGCCAATCAGGTTGATGATGAAGAGGATGATTTCAGCGCGGAGTCACCTAGTGCAG”, the binding signal is 18200 fluorescence intensity (a.u.).
The result for “GACTTTAATGATGCTGACACCGGCTTAATTAGTATTGCGGCGGAGTCACCTAGTGCAG” reads 8560 fluorescence intensity (a.u.); that for “ACTCCACACACTGATCAACACTAATCAGCATGTACATTTGCGGAGTCACCTAGTGCAG”, 4090 fluorescence intensity (a.u.); that for “TAGTTTTGTAAATGATTGAAATTTTCTAGTGTTAAATAGGCGGAGTCACCTAGTGCAG”, 34800 fluorescence intensity (a.u.).
As to “TCATATAATTGGATTTATAATTAATCACCAATACCAAACTCGGAGTCACCTAGTGCAG”, the binding signal was 35300 fluorescence intensity (a.u.).
As to “TTTATATTATTTGTCAATCTTATTGTCAACTTATTAATCACGGAGTCACCTAGTGCAG”, the binding signal was 5140 fluorescence intensity (a.u.).
“AGTGTGATTGATGCACAAACAAACAGCTCAAGTTGAGGCCCGGAGTCACCTAGTGCAG”: the binding signal is 55400 fluorescence intensity (a.u.).
The result for “CCGGGGATTGATTTGCCGAGTGTATTATTGATCGTATGATCGGAGTCACCTAGTGCAG” reads 53500 fluorescence intensity (a.u.).
On to “AGGGTAATTACACATTTAACCCTATTTTAAGGTCTAACTACGGAGTCACCTAGTGCAG”, for which the binding signal was 18400 fluorescence intensity (a.u.).
Consider “CATGGTCAATCTACTCGTTAACGTACATTCACGGTTATTTCGGAGTCACCTAGTGCAG”, for which the binding signal was 9160 fluorescence intensity (a.u.).

For the origin of these results see article PMC7819943, “Rice protein-binding microarrays: a tool to detect cis-acting elements near promoter regions in rice”.
